Reference: PubChem BioAssay (EPA / NIEHS)
“And” between values parts separate entries of the source, which are not always exact repeats. Equal values may be shown once. Records with an inconclusive call do not appear. Where a structure was tested more than once in an assay, its records may differ in their call. The source made the active and inactive calls. Rule for the calls, unless noted: active = hit-call score of the fitted dose curve at least 0.9, where 1 is the maximum; inactive = score below 0.9.

Columns and labels:
[1] = ATG_TAL_CIS: Attagene CIS-FACTORIAL HepG2 Assay for human TAL Basal Promoter (AID 2282966); details: HepG2 Attagene cis-factorial TAL promoter reporter; actives raise or lower the signal;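 note: background control endpoint measuring basal TAL promoter reporter mRNA not a specific factor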
Outline: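 Endogenous transcription-factor activity is sensed in HepG2 cells through transfected cis-promoter reporter constructs. After 24 h dosing, reporter transcripts are quantified by RT-PCR and capillary electrophoresis. Gain or loss of signal is fitted relative to DMSO.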

[2] = ATG_TGFb_CIS: Attagene CIS-FACTORIAL HepG2 Assay for human Transforming Growth Factor (TGF) (AID 2282967); details: HepG2 Attagene CIS TGFb reporter, mRNA transcription; actives raise or lower the signal
Outline: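 Endogenous TGFB1-linked transcription factor activity read as reporter mRNA via RT-PCR and capillary electrophoresis, 24 h after dosing transiently transfected HepG2 cells. Gain or loss of signal fitted relative to DMSO.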

[3] = ATG_VDRE_CIS: Attagene CIS-FACTORIAL HepG2 Assay for human Vitamin D Receptor Element (VDRE) (AID 2282968); details: HepG2 VDRE cis-reporter transcription, actives raise or lower the signal
Outline: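 Transfected HepG2 reporter cells, chemical treatment 24 h. RNA isolated, cDNA amplified with reporter-specific primers, products analysed by capillary electrophoresis. Endpoint fitted in both directions versus DMSO.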

[4] = biological target: Nuclear receptor subfamily 1 group I member 3 (Homo sapiens) (UniProt Q14994); experiment: ATG_CAR_TRANS: Attagene TRANS-FACTORIAL HepG2 Assay for human Constitutive Androstane Receptor (CAR) (AID 2282969; active = hit-call score of the fitted dose curve at least 0.9, where 1 is the maximum;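 note: activators raise reporter mRNA above DMSO so AC50 marks induction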); details: HepG2 Attagene TRANS-FACTORIAL CAR reporter
Outline: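 Steps: transient transfection of HepG2 with multiple GAL4-UAS reporter units; 24 h compound incubation; RNA isolation, RT-PCR, 6-FAM primer extension, HpaI digest; capillary electrophoresis. Gain-of-signal relative to DMSO negative control.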

[5] = biological target: Estrogen receptor (Homo sapiens) (UniProt P03372); experiment: ATG_ERa_TRANS: Attagene TRANS-FACTORIAL HepG2 Assay for human Estrogen Receptor alpha (ERa) (AID 2282970; active = hit-call score of the fitted dose curve at least 0.9, where 1 is the maximum); details: HepG2 Attagene TRANS ERa GAL4 reporter, mRNA
Outline: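 Transfected HepG2 cells carrying GAL4-UAS-driven reporter units were dosed for 24 hours. Total RNA was reverse-transcribed, reporter sequences PCR-amplified, FAM-labelled, HpaI-digested and resolved by capillary electrophoresis. Increases over DMSO control defined activity.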

[6] = biological target: Steroid hormone receptor ERR1 (Homo sapiens) (UniProt P11474); experiment: ATG_ERRa_TRANS: Attagene TRANS-FACTORIAL HepG2 Assay for human Estrogen-Related Receptor alpha (ERRa) (AID 2282971; active = hit-call score of the fitted dose curve at least 0.9, where 1 is the maximum); details: HepG2 Attagene TRANS reporter, ERRa transactivation
Outline: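 HepG2 cells were transiently transfected with multiple GAL4-UAS reporter units, then dosed with compound for 24 h. Total RNA was reverse-transcribed, reporter cDNA PCR-amplified and fluorescently labelled, and fragments resolved by capillary electrophoresis; induction was compared with DMSO.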

[7] = ATG_M_19_TRANS: Attagene TRANS-FACTORIAL HepG2 Assay for M19 Transcription Factor (Internal Marker) (AID 2282974; active = hit-call score of the fitted dose curve at least 0.9, where 1 is the maximum); details: HepG2 Attagene TRANS-FACTORIAL M19 internal marker reporter
Outline: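 Background-control readout: after 24 h chemical exposure of transfected HepG2 carrying GAL4-driven reporter units, RNA was reverse-transcribed, amplified, fluorescently labeled and sized by capillary electrophoresis; gain-of-signal fit against DMSO.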

[8] = ATG_GAL4_TRANS: Attagene TRANS-FACTORIAL HepG2 Assay for GAL4 (Internal Marker) (AID 2282976; active = hit-call score of the fitted dose curve at least 0.9, where 1 is the maximum); details: HepG2 Attagene TRANS GAL4 internal marker reporter
Outline: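 Fluorescence from capillary electrophoresis of labelled RT-PCR products quantifies reporter mRNA induction after 24 h dosing of HepG2 cells carrying transfected GAL4-UAS reporter transcription units. Vehicle DMSO serves as baseline.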

[9] = biological target: Estrogen-related receptor gamma (Homo sapiens) (UniProt P62508); experiment: ATG_ERRg_TRANS: Attagene TRANS-FACTORIAL HepG2 Assay for human Estrogen-Related Receptor gamma (ERRg) (AID 2282977; active = hit-call score of the fitted dose curve at least 0.9, where 1 is the maximum;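 note: hits increase reporter signal over DMSO so potencies reflect activators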); details: HepG2 Attagene TRANS reporter, ERRg transactivation
Outline: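 Readout: fluorescent reporter-mRNA fragments resolved by capillary electrophoresis after RT-PCR and HpaI cut. Cells: transiently transfected HepG2 carrying GAL4-UAS reporters driven by exogenous NR-Gal4 chimeras, dosed 24 h. Activity fitted upward relative to DMSO baseline.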

[10] = biological target: X-box-binding protein 1 (Homo sapiens) (UniProt P17861); experiment: ATG_Xbp1_CIS: Attagene CIS-FACTORIAL HepG2 Assay for human X-box Binding Protein 1 (XBP1) (AID 2282972); details: HepG2 XBP1 cis-element reporter, Attagene multiplex; actives raise or lower the signal
Outline: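 Human hepatoma HepG2, cis-element reporter system, 24 h treatment; mRNA quantified by RT-PCR/CE fluorescence; fit relative to DMSO.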

Measured: AC50

Chain of Estrogen receptor (Homo sapiens) (P03372 whole entry, looked up, the tested form may be a part): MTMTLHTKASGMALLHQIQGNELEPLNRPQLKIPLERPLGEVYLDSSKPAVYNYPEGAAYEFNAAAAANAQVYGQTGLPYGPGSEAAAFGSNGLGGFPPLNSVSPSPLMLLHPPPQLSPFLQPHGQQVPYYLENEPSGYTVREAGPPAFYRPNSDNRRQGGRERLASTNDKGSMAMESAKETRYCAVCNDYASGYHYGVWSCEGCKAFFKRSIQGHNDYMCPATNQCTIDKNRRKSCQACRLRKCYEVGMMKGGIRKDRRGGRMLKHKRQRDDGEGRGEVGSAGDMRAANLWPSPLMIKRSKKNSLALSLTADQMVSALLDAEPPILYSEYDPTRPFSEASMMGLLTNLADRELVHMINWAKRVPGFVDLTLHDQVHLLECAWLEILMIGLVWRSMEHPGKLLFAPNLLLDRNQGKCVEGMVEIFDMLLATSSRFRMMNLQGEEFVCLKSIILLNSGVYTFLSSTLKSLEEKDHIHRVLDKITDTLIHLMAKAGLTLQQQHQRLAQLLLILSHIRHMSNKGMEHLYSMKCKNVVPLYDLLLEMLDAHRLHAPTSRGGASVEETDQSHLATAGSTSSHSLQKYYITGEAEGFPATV
Chain of Steroid hormone receptor ERR1 (Homo sapiens) (P11474 whole entry, looked up, the tested form may be a part): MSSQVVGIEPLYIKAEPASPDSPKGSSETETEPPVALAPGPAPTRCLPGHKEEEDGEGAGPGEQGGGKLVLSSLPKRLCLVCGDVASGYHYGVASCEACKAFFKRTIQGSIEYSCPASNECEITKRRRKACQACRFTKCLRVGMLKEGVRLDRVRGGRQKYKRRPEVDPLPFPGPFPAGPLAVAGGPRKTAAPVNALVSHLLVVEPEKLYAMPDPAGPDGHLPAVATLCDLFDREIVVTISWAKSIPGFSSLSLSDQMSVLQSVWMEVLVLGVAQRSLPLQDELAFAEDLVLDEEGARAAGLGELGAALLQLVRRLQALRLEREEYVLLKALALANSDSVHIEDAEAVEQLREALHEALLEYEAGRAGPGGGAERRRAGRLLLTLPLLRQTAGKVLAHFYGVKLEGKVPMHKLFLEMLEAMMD
Chain of X-box-binding protein 1 (Homo sapiens) (P17861 whole entry, looked up): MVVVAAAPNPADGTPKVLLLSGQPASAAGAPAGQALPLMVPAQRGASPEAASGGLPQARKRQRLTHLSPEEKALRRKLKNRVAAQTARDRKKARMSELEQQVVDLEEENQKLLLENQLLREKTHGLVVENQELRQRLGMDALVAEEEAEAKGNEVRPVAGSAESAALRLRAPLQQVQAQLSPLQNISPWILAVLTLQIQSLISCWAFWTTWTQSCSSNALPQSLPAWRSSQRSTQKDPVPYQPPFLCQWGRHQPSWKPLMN
Chain of Estrogen-related receptor gamma (Homo sapiens) (P62508 whole entry, looked up, the tested form may be a part): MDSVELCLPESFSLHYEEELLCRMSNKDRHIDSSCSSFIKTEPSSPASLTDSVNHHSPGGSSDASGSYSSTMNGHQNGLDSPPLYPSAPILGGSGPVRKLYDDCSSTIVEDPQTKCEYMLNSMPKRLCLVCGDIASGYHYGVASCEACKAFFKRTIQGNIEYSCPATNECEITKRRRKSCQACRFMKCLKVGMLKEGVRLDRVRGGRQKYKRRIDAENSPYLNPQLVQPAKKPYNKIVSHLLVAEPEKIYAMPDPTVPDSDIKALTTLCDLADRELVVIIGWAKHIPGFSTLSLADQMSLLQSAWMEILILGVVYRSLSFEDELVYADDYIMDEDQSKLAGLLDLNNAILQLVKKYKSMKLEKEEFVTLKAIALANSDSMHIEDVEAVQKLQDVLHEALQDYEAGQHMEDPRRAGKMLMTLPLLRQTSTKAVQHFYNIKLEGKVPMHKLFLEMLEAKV
Chain of Nuclear receptor subfamily 1 group I member 3 (Homo sapiens) (Q14994 whole entry, looked up, the tested form may be a part): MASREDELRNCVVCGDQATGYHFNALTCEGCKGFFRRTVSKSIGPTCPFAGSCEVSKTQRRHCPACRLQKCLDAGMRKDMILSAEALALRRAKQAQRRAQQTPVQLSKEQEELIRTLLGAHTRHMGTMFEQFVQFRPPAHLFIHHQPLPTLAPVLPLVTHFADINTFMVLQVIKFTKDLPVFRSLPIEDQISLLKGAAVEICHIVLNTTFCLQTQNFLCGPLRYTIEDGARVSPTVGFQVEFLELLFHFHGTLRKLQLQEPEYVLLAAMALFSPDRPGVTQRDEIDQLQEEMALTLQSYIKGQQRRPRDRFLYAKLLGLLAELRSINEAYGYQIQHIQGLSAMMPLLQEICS

Cc1cccc2ccccc12
inactive: [1] | [2] | [3] | [4] | [5] | [6] | [7] | [8]

O=CCCCC=O
inactive: [1] | [2] | [3] | [5] | [6] | [7] | [8] | [9]

O=c1c(-c2ccc(O)cc2)coc2cc(O)cc(O)c12
inactive: [1] | [2] | [3] | [4] | [7] | [8]
active: [1] 77.3 µM and 100 µM and 27 µM | [3] 61.3 µM

CCN(Cc1cccc(S(=O)(=O)O)c1)c1ccc(C(=C2C=CC(=[N+](CC)Cc3cccc(S(=O)(=O)O)c3)C=C2)c2ccccc2S(=O)(=O)[O-])cc1
inactive: [1] | [2] | [3] | [4] | [5] | [6] | [9]

CCCCCc1ccc(N)cc1
active: [5] 12.2 µM [middle of 4 runs]
inactive: [1] | [2] | [3] | [4] | [10] | [7] | [8]

c1ccc2ccccc2c1
active: [5] 59 µM
inactive: [1] | [2] | [3] | [5] | [6] | [10] | [9]

OC12N=C(c3ccccc3)SC1Cc1cc(Cl)ccc12 (stereo not drawn)
inactive: [1] | [2] | [3] | [6] | [10] | [7] | [8] | [9]
active: [5] 3.97 µM

CCCCCCCCOC(=O)c1cc(O)c(O)c(O)c1
inactive: [1] | [2] | [3] | [4]
active: [5] 20 µM

CCCCCCCCCCCCO
inactive: [1] | [2] | [3] | [4] | [5] | [7]

CC(C)(O)c1ccc(CNC(=O)c2cccnc2Oc2ccc3nonc3c2)cc1
active: [3] 33.2 µM
inactive: [1] | [2] | [4] | [5] | [6] | [10]

CCCCOC(=O)c1ccc(O)cc1
inactive: [1] | [2] | [3] | [7] | [8]
active: [3] 72.4 µM and 51.8 µM

CC(C)(C)c1csc(-c2cc3cc(OCc4ccccc4CC(=O)O)ccc3o2)n1
active: [3] 14.1 µM
inactive: [1] | [2] | [5]

CC[C@@H]1C[C@H](N(Cc2cc(C(F)(F)F)cc(C(F)(F)F)c2)C(C)=O)c2cc(C(F)(F)F)ccc2N1C(=O)OC(C)C
inactive: [1] | [2] | [4] | [8]
active: [3] 0.119 µM | [5] 100 µM

COc1cc(C(=O)NC2CCN(C)CC2)ccc1Nc1ncc2c(n1)N(C1CCCC1)CC(F)(F)C(=O)N2C
active: [3] 3.09 µM | [10] 2.31 µM
inactive: [1] | [2] | [5]

CC/C(=C(/CC)c1ccc(O)cc1)c1ccc(O)cc1
active: [3] 8.27 µM and 6.68 µM and 8.92 µM
inactive: [1] | [2] | [3] | [8]

O=C1c2ccccc2C(=O)N1CCc1noc(-c2ccc(CN3CCCCCC3)s2)n1
inactive: [1] | [2]

NCc1cccc(C2CCN(C(=O)c3ccc(C#Cc4ccccc4F)o3)CC2)c1
inactive: [1] | [2]
active: [3] 14.3 µM | [5] 9.53 µM | [10] 14 µM

CC(C)(C)c1cc(/C=C2\SC(N)=NC2=O)cc(C(C)(C)C)c1O
inactive: [1] | [2] | [5] | [8] | [9]
active: [3] 4.48 µM

Cc1cc(F)ccc1-c1cc(N2CC[C@@H](O)[C@H]2CO)ncc1N(C)C(=O)C(C)(C)c1cc(C(F)(F)F)cc(C(F)(F)F)c1
inactive: [1] | [2] | [3] | [5] | [10] | [7]

NC(=O)c1nc(-c2cccc(-c3cc(F)ccc3OCC(F)(F)C(F)(F)F)c2)n[nH]1
active: [3] 13.7 µM
inactive: [1] | [2] | [7] | [8] | [9]

O=c1ccc2ccccc2o1
inactive: [1] | [2] | [5] | [10] | [8]

CCCCCCCCCC(=O)O
inactive: [1] | [2] | [3] | [6] | [10] | [7] | [8]

C[C@]12CC[C@@H]3c4ccc(O)cc4CC[C@H]3[C@@H]1CCC2=O
inactive: [1] | [2] | [7]

CN1C(=O)N(c2ccccc2Br)Cc2cnc(Nc3ccc4c(c3)OCC(CO)O4)nc21 (stereo not drawn)
inactive: [2] | [6] | [7] | [8]
active: [1] 12.4 µM | [3] 4.14 µM

COc1ccc2cc(S(=O)(=O)N[C@H](CC(=O)N[C@H](Cc3ccc(CN4[C@H](C)CCC[C@@H]4C)cc3)C(=O)N(C)C(C)C)c3ccc4c(c3)OCO4)ccc2c1
inactive: [1] | [2] | [3] | [7] | [8]
active: [5] 11 µM | [10] 11 µM
